In PubChem BioAssay (NCATS):
Records with an inconclusive call do not appear. The source made the active and inactive calls. Unless noted, calls follow the shape of the dose curve; as a rule, active = well fitted inhibition curve with a large enough effect; inconclusive = small, poorly fitted or top-dose-only effect; inactive = flat fitted curve, though single readings scatter.

Key:
CP252 = assay: qHTS profiling for inhibitors of Plasmodium falciparum proliferation (AID 504749);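 also: 0% = DMSO vehicle and full inhibition = artemisinin control; nearly all actives have a fitted effect of over 60% in size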; conditions: P. falciparum in erythrocytes, SYBR Green DNA, 72 h; series mostly up to 28.7 µM
Summary of the method: (§1)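 Parasite proliferation within erythrocytes, 72 h exposure. Endpoint: SYBR Green I fluorescence after overnight lysis at room temperature. Controls: 0.29 uM artemisinin, DMSO.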

CP256 = assay: as above; conditions: P. falciparum in erythrocytes, SYBR Green DNA, 72 h; series mostly up to 28.7 µM
Summary of the method: as §1

CP260 = assay: as above; conditions: P. falciparum in erythrocytes, SYBR Green DNA, 72 h; series mostly up to 28.7 µM
Summary of the method: as §1

CP262 = assay: as above; conditions: P. falciparum in erythrocytes, SYBR Green DNA, 72 h; series mostly up to 28.7 µM
Summary of the method: as §1

CP265 = assay: as above; conditions: P. falciparum in erythrocytes, SYBR Green DNA, 72 h; series mostly up to 28.7 µM
Summary of the method: as §1

CP266 = assay: as above; conditions: P. falciparum in erythrocytes, SYBR Green DNA, 72 h; series mostly up to 28.7 µM
Summary of the method: as §1

CP268 = assay: as above; conditions: P. falciparum in erythrocytes, SYBR Green DNA, 72 h; series mostly up to 28.7 µM
Summary of the method: as §1

CP269 = assay: as above; conditions: P. falciparum in erythrocytes, SYBR Green DNA, 72 h; series mostly up to 28.7 µM
Summary of the method: as §1

CP286 = assay: as above; conditions: P. falciparum in erythrocytes, SYBR Green DNA, 72 h; series mostly up to 28.7 µM
Summary of the method: as §1

CP291 = assay: as above; conditions: P. falciparum in erythrocytes, SYBR Green DNA, 72 h; series mostly up to 28.7 µM
Summary of the method: as §1

CP297 = assay: as above; conditions: P. falciparum in erythrocytes, SYBR Green DNA, 72 h; series mostly up to 28.7 µM
Summary of the method: as §1

CP305 = assay: as above; conditions: P. falciparum in erythrocytes, SYBR Green DNA, 72 h; series mostly up to 28.7 µM
Summary of the method: as §1

CP315 = assay: as above; conditions: P. falciparum in erythrocytes, SYBR Green DNA, 72 h; series mostly up to 28.7 µM
Summary of the method: as §1

CP325 = assay: as above; conditions: P. falciparum in erythrocytes, SYBR Green DNA, 72 h; series mostly up to 28.7 µM
Summary of the method: as §1

CP329 = assay: as above; conditions: P. falciparum in erythrocytes, SYBR Green DNA, 72 h; series mostly up to 28.7 µM
Summary of the method: as §1

DFO2036 = assay: as above; conditions: P. falciparum in erythrocytes, SYBR Green DNA, 72 h; series mostly up to 28.7 µM
Summary of the method: as §1

DIV14 = assay: as above; conditions: P. falciparum in erythrocytes, SYBR Green DNA, 72 h; series mostly up to 28.7 µM
Summary of the method: as §1

DIV30 = assay: as above; conditions: P. falciparum in erythrocytes, SYBR Green DNA, 72 h; series mostly up to 28.7 µM
Summary of the method: as §1

Dd2 = assay: as above; conditions: P. falciparum in erythrocytes, SYBR Green DNA, 72 h; series mostly up to 28.7 µM
Summary of the method: as §1

ECU = assay: as above; conditions: P. falciparum in erythrocytes, SYBR Green DNA, 72 h; series mostly up to 28.7 µM
Summary of the method: as §1

FAB9 = assay: as above; conditions: P. falciparum in erythrocytes, SYBR Green DNA, 72 h; series mostly up to 28.7 µM
Summary of the method: as §1

GB4 = assay: as above; conditions: P. falciparum in erythrocytes, SYBR Green DNA, 72 h; series mostly up to 28.7 µM
Summary of the method: as §1

HB3 = assay: as above; conditions: P. falciparum in erythrocytes, SYBR Green DNA, 72 h; series mostly up to 28.7 µM
Summary of the method: as §1

ICS = assay: as above; conditions: P. falciparum in erythrocytes, SYBR Green DNA, 72 h; series mostly up to 28.7 µM
Summary of the method: as §1

JCK = assay: as above; conditions: P. falciparum in erythrocytes, SYBR Green DNA, 72 h; series mostly up to 28.7 µM
Summary of the method: as §1

N140 = assay: as above; conditions: P. falciparum in erythrocytes, SYBR Green DNA, 72 h; series mostly up to 28.7 µM
Summary of the method: as §1

P93_24 = assay: as above; conditions: P. falciparum in erythrocytes, SYBR Green DNA, 72 h; series mostly up to 28.7 µM
Summary of the method: as §1

P94_40 = assay: as above; conditions: P. falciparum in erythrocytes, SYBR Green DNA, 72 h; series mostly up to 28.7 µM
Summary of the method: as §1

PAD = assay: as above; conditions: P. falciparum in erythrocytes, SYBR Green DNA, 72 h; series mostly up to 28.7 µM
Summary of the method: as §1

PC15 = assay: as above; conditions: P. falciparum in erythrocytes, SYBR Green DNA, 72 h; series mostly up to 28.7 µM
Summary of the method: as §1

PC26 = assay: as above; conditions: P. falciparum in erythrocytes, SYBR Green DNA, 72 h; series mostly up to 28.7 µM
Summary of the method: as §1

PC49 = assay: as above; conditions: P. falciparum in erythrocytes, SYBR Green DNA, 72 h; series mostly up to 28.7 µM
Summary of the method: as §1

SC27B = assay: as above; conditions: P. falciparum in erythrocytes, SYBR Green DNA, 72 h; series mostly up to 28.7 µM
Summary of the method: as §1

TAB109 = assay: as above; conditions: P. falciparum in erythrocytes, SYBR Green DNA, 72 h; series mostly up to 28.7 µM
Summary of the method: as §1

TAB113 = assay: as above; conditions: P. falciparum in erythrocytes, SYBR Green DNA, 72 h; series mostly up to 28.7 µM
Summary of the method: as §1

TAB165 = assay: as above; conditions: P. falciparum in erythrocytes, SYBR Green DNA, 72 h; series mostly up to 28.7 µM
Summary of the method: as §1

W2 = assay: as above; conditions: P. falciparum in erythrocytes, SYBR Green DNA, 72 h; series mostly up to 28.7 µM
Summary of the method: as §1

[1] = target: Nuclear receptor subfamily 1 group I member 2 (Rattus norvegicus) (UniProt Q9R1A7); assay: qHTS assay for small molecule activators of the rat pregnane X receptor (rPXR) signaling pathway (AID 651751; call rule not given here; also: 0% is about no effect); conditions: rPXR reporter cells, luciferase (One-Glo), 24 h
Nuclear receptor subfamily 1 group I member 2 (Rattus norvegicus), sequence (Q9R1A7 whole entry, looked up): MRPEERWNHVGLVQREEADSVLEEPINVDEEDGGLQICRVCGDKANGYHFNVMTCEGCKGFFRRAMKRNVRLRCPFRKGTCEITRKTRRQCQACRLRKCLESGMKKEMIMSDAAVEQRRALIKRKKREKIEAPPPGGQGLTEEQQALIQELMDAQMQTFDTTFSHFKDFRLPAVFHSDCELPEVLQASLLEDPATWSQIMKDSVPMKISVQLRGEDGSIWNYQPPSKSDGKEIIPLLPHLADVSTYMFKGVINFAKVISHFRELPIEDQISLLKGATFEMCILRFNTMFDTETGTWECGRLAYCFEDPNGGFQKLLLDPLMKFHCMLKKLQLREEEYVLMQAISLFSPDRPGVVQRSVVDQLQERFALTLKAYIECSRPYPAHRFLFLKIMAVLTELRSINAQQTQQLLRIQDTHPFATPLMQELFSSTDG

[2] = qHTS assay for small molecule activators of the human pregnane X receptor (PXR) signaling pathway (AID 720659; call rule not given here; also: 0% is about no effect)

C[C@@H]1[C@H](O)[C@@H](C)/C=C/C=C/C=C/C=C/C=C/C=C/C=C/[C@H](O[C@@H]2O[C@H](C)[C@@H](O)[C@H](N)[C@@H]2O)C[C@@H]2O[C@](O)(C[C@@H](O)C[C@@H](O)[C@H](O)CC[C@@H](O)C[C@@H](O)CC(=O)O[C@H]1C)C[C@H](O)[C@H]2C(=O)O
inactive: Potency (CP252) | Potency (CP256) | Potency (CP260) | Potency (CP262) | Potency (CP265) | Potency (CP266) | Potency (CP268) | Potency (CP269) | Potency (CP286) | Potency (CP291) | Potency (CP297) | Potency (CP305) | Potency (CP315) | Potency (CP325) | Potency (CP329) | Potency (DFO2036) | Potency (DIV14) | Potency (DIV30) | Potency (Dd2) | Potency (ECU) | Potency (FAB9) | Potency (GB4) | Potency (HB3) | Potency (ICS) | Potency (JCK) | Potency (N140) | Potency (P93_24) | Potency (P94_40) | Potency (PAD) | Potency (PC15) | Potency (PC26) | Potency (PC49) | Potency (SC27B) | Potency (TAB109) | Potency (TAB113) | Potency (TAB165) | Potency (W2) | max response [1] -0.988% | outcome [2]
